SMN2 splice up = qHTS Assay for Enhancers of SMN2 Splice Variant Expression; HEK293 SMN2-luciferase splicing reporter, luminescence, 30-36 h; Potency, µM (top dose mostly 46.1 µM), for the others: at the top dose activity change, positive = activation, usual class: activators; 2.8% of 210,000 active; AID 1458, 2008; further: % of control where 0% means no effect; nearly all actives have a fitted effect of over 55% in size
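qHTS luciferase splicing reporter: luminescence rises when SMN2 exon 7 is included in transfected HEK293 cells. Compound exposure lasted 30-36 h at 37C, with 4.5 mM final sodium butyrate as control, followed by a ONE-Glo read.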
FLuc counter = qHTS profiling assay for firefly luciferase inhibitor/activator using purifed enzyme and Km concentrations of substrates (counterscreen for miR-21 project); Luciferin 4-monooxygenase (Photinus pyralis), P08659; purified FLuc, Km substrates, luminescence inhibition; Potency, µM (doses to about 57.5 µM), for inactives: at the highest dose activity change, negative = inhibition, usual class: inhibitors; 6.9% of 360,000 active; AID 588342, 2011;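 further: plate controls were vehicle for no effect and reference inhibitor for full effect; nearly all actives have a fitted effect of over 55% in size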
Target sequence (P08659 whole entry, looked up): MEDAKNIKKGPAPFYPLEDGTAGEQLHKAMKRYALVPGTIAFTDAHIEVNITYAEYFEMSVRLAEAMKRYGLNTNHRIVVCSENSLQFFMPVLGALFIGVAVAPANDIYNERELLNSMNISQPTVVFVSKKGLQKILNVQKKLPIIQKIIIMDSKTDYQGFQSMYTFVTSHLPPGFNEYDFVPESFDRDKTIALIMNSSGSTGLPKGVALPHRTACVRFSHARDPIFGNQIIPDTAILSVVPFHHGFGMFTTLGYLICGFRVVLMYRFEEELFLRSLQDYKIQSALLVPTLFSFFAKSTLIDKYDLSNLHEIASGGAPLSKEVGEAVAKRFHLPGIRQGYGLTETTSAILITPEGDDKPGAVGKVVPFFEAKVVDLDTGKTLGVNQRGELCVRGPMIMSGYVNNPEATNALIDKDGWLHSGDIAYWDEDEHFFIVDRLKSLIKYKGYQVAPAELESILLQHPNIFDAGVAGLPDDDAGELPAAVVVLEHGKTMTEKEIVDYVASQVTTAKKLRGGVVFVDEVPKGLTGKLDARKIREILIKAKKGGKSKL
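Purified P. pyralis luciferase (10nM final) with 10uM D-luciferin and 10uM ATP (Km levels) in 50mM Tris acetate pH 7.5, 10mM Mg acetate, 0.01% Tween-20, 0.05% BSA; qHTS 6-point titration, ~60 µM downward; luminescence read.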
ELG1 genotox = qHTS screen for small molecules that induce genotoxicity in human embryonic kidney (HEK293T) cells expressing luciferase-tagged ELG1; HEK293T ELG1-luciferase reporter, luminescence, 16 h; Potency, µM (titrated, usually from 46 µM), without a hit: top-dose activity change, positive = activation, hits mostly activators; 1.3% of 330,000 active; further: % of control where 0% means no effect; nearly all actives have a fitted effect of over 60% in size
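ELG1-luciferase HEK293T cells, 2,000/well; compound pinned in; 16 hr, 37 °C, 5% CO2; ONE-Glo, 30 min RT; luminescence on CCD imager.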
NPC1 prom act = qHTS Assay for NPC1 Promoter Activators; Potency, µM (series often up to 9.22 µM), for inactives: top-dose activation, hits mostly activators; 2.4% of 320,000 active; Huh7 NPC1 promoter luciferase reporter, 24 h; AID 485313, 2010; further: % of control where 0% means no effect; nearly all actives have a fitted effect of over 60% in size
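Luminescence from an NPC1 promoter-driven luciferase reporter in stably transfected Huh7 cells was measured after 24 h compound treatment at 37 °C, followed by 10 min ambient incubation with luciferase detection reagent.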
Rab9 prom act = qHTS Assay for Rab9 Promoter Activators | Potency, µM (top dose mostly 9.22 µM), for inactives: at the highest dose activation, negative = inhibition, usual class: activators | Huh7 Rab9 promoter-luciferase reporter, luminescence, 24 h | 2.8% of 320,000 active; further: % of control where 0% means no effect; nearly all actives have a fitted effect of over 60% in size
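Huh7 reporter line, Rab9 promoter upstream of luciferase. Compound exposure 24 h at 37 °C in reduced-serum medium with 10% FBS. Read-out: luminescence.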
The depositor's hits bear a star; u = inconclusive; x = no result shown; [ ] = remark or other dose. Shown are actives, neighbours in structure and some others; about 7.4% of the full set was active somewhere. The call rests on the fitted dose curve; in most records, active means well fitted curve in the direction sought with a large enough effect; inconclusive means small, poorly fitted or top-dose-only effect, or another doubt; inactive means no such curve, though single readings can be large; an effect the other way counts as inactive or inconclusive. Potency means the concentration at half of the fitted maximal effect.

SMILES	SMN2 splice up	FLuc counter	ELG1 genotox	NPC1 prom act	Rab9 prom act
CC(C)(C)c1ccc(OCC(=O)NNC(=S)NC(=O)c2ccco2)c(Br)c1	x	9.5µM*	1%	-4%	3%
O=C(NC(=S)NNC(=O)c1ccccc1O)c1ccc(F)cc1	x	27µM*	2%	0%	3%
COc1cccc(NC(=O)C2CCCN2C(=O)NC2CCCCC2)c1 (stereo not given)	x	0%	5%	1%	0%
CCCc1cc(=O)[nH]c(Nc2cc(OC)ccc2OC)n1	1.3µM*	0%	-2%	1%	-1%
CCOC(=O)C1CCN(C(=O)C2CCN(C3=NS(=O)(=O)C(c4ccc(C)cc4)=C3CC)CC2)CC1	29%	0%	x	x	x
Cc1ccc(-c2nn3c(=O)cc(CN4CCN(C(=O)c5ccc(C(C)(C)C)cc5)CC4)nc3s2)cc1	x	0%	x	x	x
COc1ccc2cc(C(=O)NCc3ccco3)c(=O)oc2c1	27%	6µM*	5.8µM*	u	u
O=C(CNC(=O)c1cccs1)OCC(=O)c1ccc([N+](=O)[O-])cc1	x	0%	-3%	7%	-5%
COc1ccc(C(=O)COC(=O)c2cc(-c3ccccc3)nc3c(C)cccc23)cc1	3%	0%	x	x	x
NC(=O)C1CCN(C(=O)c2ccc(-c3ccccc3Cl)o2)CC1	x	9.5µM*	u	u	2.5µM*
CCc1ccccc1NC(=O)C(=O)NCCc1sc(-c2cccc(C)c2)nc1C	x	2%	x	x	x
Cc1cnc(C(=O)OCC(=O)c2c[nH]c3ccccc23)cn1	x	-10%	3%	-2%	1%
COc1ccc(-c2nc(S(=O)(=O)c3ccc(Cl)cc3)c(N3CCCCCC3)o2)cc1	8%	0%	x	x	x
Clc1cccc(-c2cc3nc4c(c(N5CCN(c6cnccn6)CC5)n3n2)CCCC4)c1	-60%	12µM*	-1%	-1%	9%
COc1ccccc1NC(=O)c1ccc2c(c1)N(CC(=O)NC(C)C)C(=O)C(C)(C)O2	x	-1%	-6%	2%	-7%
CCC(=O)Nc1cccc(-c2cn3ccsc3n2)c1	24%	17µM*	6%	14%	-4%
O=C(CSc1oc(-c2ccco2)nc1S(=O)(=O)c1ccc(Br)cc1)c1ccc(Cl)cc1	4%	0%	x	x	x
O=C1OC(c2ccccc2)=N/C1=C\N1CCCCC1	u	9.5µM*	u	2.8µM*	3.5µM*
CN(C)S(=O)(=O)N1CCc2ccc(NC(=O)c3ccccc3Cl)cc2C1	x	11µM*	4%	15%	17%
Cc1cc(C)n(CC(O)Cn2c3ccccc3c3ccccc32)n1 (stereo not given)	13µM*	2%	-2%	0%	-5%
S=c1nc(NCCc2ccccc2Cl)c2ccccc2[nH]1	x	-10%	9%	3.2µM*	3.5µM*
O=C(Nc1nccs1)c1ccc(Br)s1	x	15µM*	u	u	4µM*
CCCCn1c(N)c(N(CCC(C)C)C(=O)CSc2nnc(Nc3ccccc3)s2)c(=O)[nH]c1=O	12%	24µM*	7%	0%	1%
COc1ccccc1OCc1ccc(C(=O)Nc2ccccc2)cc1	x	-17%	7%	u	u
N#C/C(=C\c1ccc(-c2ccccc2Cl)o1)C(=O)Nc1nc2ccccc2s1	-15%	u	5%	8%	0%
COCCn1c(C)cc(/C=C2/SC(=O)N(CC(=O)N3CCCC3)C2=O)c1C	x	19µM*	17%	2%	16%
O=C(Nc1ccccc1F)c1ccc(OCc2ccccc2)cc1	22µM*	u	u	u	u
C/C(=N\NC(=S)NCc1ccccc1)c1ccc(C#N)cc1	9%	1%	7%	-3%	-2%
